Measured values published in PubChem BioAssay AID623939 (Vanderbilt Specialized Chemistry Center, 2012).
Unmarked numbers belong to inactive results. Calls of active or inactive are those of the source.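 The calls were made as follows: active = a compound whose calcium signal at the M5 receptor changes in step with its dose; inactive = the rest.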

These compounds were tested against Muscarinic acetylcholine receptor M5 (Homo sapiens) (UniProt P08912) (assay: off-target potentiation of hM5 acetylcholine response – CHO cells, Fluo-4 calcium, ACh EC20, selectivity assay for M4 PAM optimization project, SAR follow-up (AID 623939)). Conditions: series mostly up to 30 µM; response, % ACh max: at the top concentration.
Chain of Muscarinic acetylcholine receptor M5 (Homo sapiens) (P08912 whole entry, looked up): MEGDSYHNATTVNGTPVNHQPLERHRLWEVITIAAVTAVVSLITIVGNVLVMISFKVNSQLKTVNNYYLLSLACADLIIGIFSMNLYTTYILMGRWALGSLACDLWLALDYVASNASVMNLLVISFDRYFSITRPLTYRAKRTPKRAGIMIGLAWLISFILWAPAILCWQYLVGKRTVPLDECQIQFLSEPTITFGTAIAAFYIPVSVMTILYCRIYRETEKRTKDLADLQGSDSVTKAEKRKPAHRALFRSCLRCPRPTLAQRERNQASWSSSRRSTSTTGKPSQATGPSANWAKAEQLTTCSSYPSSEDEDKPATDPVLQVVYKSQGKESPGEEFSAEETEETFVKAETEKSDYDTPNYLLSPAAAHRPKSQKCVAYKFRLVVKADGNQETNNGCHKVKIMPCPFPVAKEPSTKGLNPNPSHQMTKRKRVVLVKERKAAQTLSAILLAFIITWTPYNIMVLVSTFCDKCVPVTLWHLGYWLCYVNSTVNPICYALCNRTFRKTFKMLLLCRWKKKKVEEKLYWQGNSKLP

**Q.** With `COc1ccc(C)c2sc(NC(=O)c3ccncc3)nc12` as the compound, how does the “response, % ACh max” value read?
**A.** 10.5

**Q.** How did the “response, % ACh max” value turn out when `Cc1nc2sc(C(=O)NCCc3ccncc3)c(N)c2c(C)c1Cl` was run?
**A.** 19.3

**Q.** With `Cc1nc2sc(C(=O)NCc3ccc4c(c3)OCO4)c(N)c2c(C)c1Cl` as the compound, how does the outcome read?
**A.** inactive

**Q.** How did the “response, % ACh max” value turn out when `Cc1nc2sc(C(=O)NCc3nccs3)c(N)c2c(C)c1Cl` was run?
**A.** 18.3

**Q.** How did the “response, % ACh max” value turn out when `Cc1nc2sc(C(=O)NC3CC3)c(N)c2c(C)c1Cl` was run?
**A.** 17.9

**Q.** Which outcome does the source give for `Cc1nc2sc(C(=O)NCc3ccccc3)c(N)c2c(C)c1Cl` here?
**A.** inactive

**Q.** For `Cc1nc2sc(C(=O)NCc3ccncc3)c(N)c2c(C)c1Cl`, which outcome is on record?
**A.** inactive

**Q.** How did the outcome turn out when `Cc1nc2sc(C(=O)NCc3cccnc3)c(N)c2c(C)c1Cl` was run?
**A.** inactive

**Q.** For `Cc1nc2sc(C(=O)NCc3ccncn3)c(N)c2c(C)c1Cl`, which “response, % ACh max” value is on record?
**A.** 15.2

**Q.** With `Cc1nc2sc(C(=O)NCc3cccc(F)c3F)c(N)c2c(C)c1Cl` as the compound, how does the “response, % ACh max” value read?
**A.** 16.2
